Where “and” joins values, the source holds several entries; their conditions need not be identical. Equal values may be shown once. Records with an inconclusive call do not appear. Calls of active or inactive are those of the source. Unless noted, calls come from the whole dose curve; as a rule, active = well fitted curve in the direction sought with a large enough effect; inconclusive = small, poorly fitted or top-dose-only effect, or another doubt; inactive = no such curve, though single readings can be large; an effect the other way counts as inactive or inconclusive.

Assay [1] deals with Mitogen-activated protein kinase 10 (Mus musculus) (UniProt Q61831). The assay is described as follows: JNK3 AlphaScreen Assay (AID 530; active = well fitted curve in either direction with a large enough effect, not every such curve was filed as active;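 note: kinase came from lysate of stimulated human HepG2 cells; signal reports phosphorylation of biotinylated GST-cJun 1-79 at Ser73 with 10 µM ATP; % is set by controls: 0 for no effect and ±100 for the full control effect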). In short, it runs like this: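 Biotinylated GST-cJun(1-79) served as substrate for JNK3 in HepG2 lysates stimulated with IL-1beta and TNF-alpha. ATP was 10 uM final, pH 7.6. Ser73 phosphorylation was quantified by AlphaScreen (680 nm excitation).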
(Bead proximity is the source of the signal in Alpha formats.)

Assay [2] in a line: Cell Viability - HUV-EC-C (AID 542).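 Note: cells exposed to compound for 40 hours; % is set by controls: 0 for no effect and ±100 for the full control effect; nearly all actives have a fitted effect of over 35% in size.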 The procedure, abridged: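 Luminescent ATP read-out (CellTiter-Glo, 20 min room temperature) after 40 hr compound treatment of HUV-EC-C cells at 37 °C. Concentration-response data fitted with the standard Hill equation to give AC50; tamoxifen and doxorubicin served as positive controls.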
Assay [3] is described as follows: Cell Viability - Renal Proximal Tubule (AID 545).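 Note: cells exposed to compound for 40 hours; 0% = DMSO only and -100% = 100 µM tamoxifen; nearly all actives have a fitted effect of over 40% in size.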 In short, it runs like this: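 Viability taken as intracellular ATP (CellTiter-Glo luminescence) after 40 hr, 37 °C compound treatment of primary proximal tubule cells from rat kidney, 1000 cells/well; Hill-equation fits of qHTS concentration-response data gave AC50.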
A short description of assay [4]: Cell Viability - Mesenchymal (AID 546).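 Note: cells exposed to compound for 40 hours before reading; 0% = DMSO only and -100% = 100 µM tamoxifen.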 The procedure, abridged:
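In this qHTS cytotoxicity format, glomerulus-derived human mesenchymal kidney cells received compound for 40 hr, then luciferase-based ATP quantitation. Concentration-response data were fitted with the Hill equation.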

Assay [5] in a line: Cellular Toxicity (caspase-3) Renal Proximal Tubule (AID 667).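 Note: cells exposed to compound for 16 hours at 37 °C before detection; 0% = DMSO basal and 100% = 10 µM staurosporine.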 In short, it runs like this: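 Caspase 3/7 activation measured by luminescent aminoluciferin release in primary rat proximal tubule cells after 16 hr compound exposure at 37 °C. AC50 from Hill-fitted concentration-response, scaled between DMSO and 10 uM staurosporine.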
A short description of assay [6]: MultiTox-Fluor Cytotoxicity Assay - LYMP1-001 - Live Cells (AID 947).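 Note: 0% = DMSO only and full inhibition = tetraoctylammonium bromide control.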
A short description of assay [7]: Cell Viability - LYMP2-005 (AID 967).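 Note: plate controls were DMSO only for no effect and 92 µM tetraoctylammonium bromide control for full effect.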 The procedure, abridged: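 LYMP2-005 human lymphoblastoid cells (2500/well) were treated with compounds for 24 h at 37 C. Intracellular ATP was then measured by CellTiter-Glo luminescence after 30 min at room temperature. AC50 values came from Hill-equation fits of qHTS concentration-response data.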
The nature of assay [8]: Cell Viability - LYMP2-024 (AID 988).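 For activity change, negative = cytotoxicity: plate controls were DMSO only for no effect and 92 µM tetraoctylammonium bromide for full effect.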 Note: nearly all actives have a fitted effect of over 60% in size. Note: potency is the fitted concentration of half-maximal effect. The procedure, abridged:
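ATP-based luminescence (CellTiter-Glo, 30 min RT) after 24 h compound exposure at 37 C of 2500 lymphoblastoid cells/well; decrease in ATP taken as cytotoxicity. qHTS concentration-response fitted to standard Hill equation for AC50.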

Assay [9] concerns the target Vitamin D3 receptor (Homo sapiens) (UniProt P11473). The assay is described as follows: qHTS assay for small molecule antagonists of vitamin D receptor signaling (AID 588541; calls by dose curve;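 note: receptor activated by calcitriol during compound treatment; % is set by controls: 0 for no effect and ±100 for the full control effect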). The procedure, abridged: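 VDR-UAS-bla HEK293T cells (2000/well, 2% charcoal-stripped FBS) were treated with titrated compounds plus 1-alpha,25-dihydroxyvitamin D3 (50 nM or 3 nM final) for 16 h at 37 C. CCF4 beta-lactamase fluorescence was read; Hill fits gave IC50.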
Background: Quantitative high-throughput screening tests each substance at several concentrations.

The target of assay [10] is Voltage-gated inwardly rectifying potassium channel KCNH2 (Homo sapiens) (UniProt Q12809). Briefly: qHTS Assay for Small Molecule Inhibitors of the Human hERG Channel Activity (AID 588834).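 Note: top concentration of the series differs between compounds; % is set by controls: 0 for no effect and ±100 for the full control effect; lower thallium flux fluorescence means stronger hERG block; nearly all actives have a fitted effect of over 50% in size.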 The procedure, abridged:
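hERG block measured as reduced thallium-dye (FluxOR) fluorescence after stimulation buffer addition, read over 2 min. Cells were hERG-BacMam-transduced U2OS exposed to compound ~10 min […]; concentration-response fitted with Hill equation for AC50.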

Assay [11] can be described thus: qHTS assay for small molecule disruptors of the mitochondrial membrane potential - 1 hr assay (AID 651754; calls by dose curve; note: nearly all actives have a fitted effect of over 35% in size; note: potency is the fitted concentration of half-maximal effect). The procedure, abridged: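 Read-out: dye fluorescence at 490 nm ex/535 nm em (monomers) and 540 nm ex/590 nm em (aggregates) in HepG2 cells. Compound exposure 1 hr at 37C, followed by 30 min dye loading.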
The nature of assay [12]: qHTS assay for cell viability of HEK293 cells (AID 743288). Note: % is set by controls: 0 for no effect and ±100 for the full control effect; nearly all actives have a fitted effect of over 50% in size. As to conditions: ATP luminescence (CellTiter-Glo), 18 h, stronger effect = lower value. In short, it runs like this:
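Readout is luciferase-coupled ATP content (CellTiter-Glo luminescence, 30 min room temperature) as a measure of metabolically competent cells. Parental HEK293 cells were plated 5 h or more before compound addition, then treated 18 h at 37 C.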

Assay [13] deals with Nuclear receptor subfamily 1 group I member 2 (Rattus norvegicus) (UniProt Q9R1A7). Briefly: qHTS assay for small molecule activators of the rat pregnane X receptor (rPXR) signaling pathway (AID 651751; call rule not given here; note: 0% is about no effect). The following applies: rPXR reporter cells, luciferase (One-Glo), 24 h.
Chain of Nuclear receptor subfamily 1 group I member 2 (Rattus norvegicus) (Q9R1A7 whole entry, looked up): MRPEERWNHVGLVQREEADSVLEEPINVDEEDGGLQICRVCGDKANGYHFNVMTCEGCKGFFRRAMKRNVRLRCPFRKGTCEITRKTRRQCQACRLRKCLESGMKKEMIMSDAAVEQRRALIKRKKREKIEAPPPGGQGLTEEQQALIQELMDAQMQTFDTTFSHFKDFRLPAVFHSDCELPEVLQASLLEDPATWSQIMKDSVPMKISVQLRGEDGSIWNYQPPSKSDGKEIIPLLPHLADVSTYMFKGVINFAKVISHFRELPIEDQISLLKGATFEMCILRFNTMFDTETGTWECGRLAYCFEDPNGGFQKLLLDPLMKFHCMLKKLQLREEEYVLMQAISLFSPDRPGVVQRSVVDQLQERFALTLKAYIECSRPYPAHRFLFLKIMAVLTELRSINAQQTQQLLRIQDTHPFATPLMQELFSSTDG
The nature of assay [14]: qHTS assay for small molecule activators of the human pregnane X receptor (PXR) signaling pathway (AID 720659; call rule not given here; note: 0% is about no effect).
Assay [15] is described as follows: Cell Viability - N2a (AID 540).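 Note: cells exposed to compound for 40 h at 37 °C; plate controls were DMSO alone for no effect and tamoxifen control for full effect; nearly all actives have a fitted effect of over 45% in size.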 The following applies: N2a mouse neuroblastoma cell viability; activity change, negative = cytotoxicity: at 92.2 µM (top of the series). The procedure, abridged:
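N2a mouse neuroblastoma, 1500 cells/well, 5 hr settle; compound 40 hr, 37 °C; CellTiter-Glo 20 min RT; luminescence; Hill-fit AC50.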

For assay [16], the target named is Cytochrome P450 3A4 (Homo sapiens) (UniProt P08684). The assay is described as follows: qHTS Assay for Inhibitors and Substrates of Cytochrome P450 3A4 (AID 884). Note: % is set by controls: 0 for no effect and ±100 for the full control effect; nearly all actives have a fitted effect of over 50% in size. The procedure, abridged:
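Luminescent readout of luciferin produced by CYP3A4 (20 nM) dealkylation of Luciferin-PPXE, 25 uM (its KM). NADPH-driven reaction ran 60 min at RT after 10 min compound preincubation; data scaled to 57 uM ketoconazole as 100% inhibition.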

A short description of assay [17]: Cell Viability - LYMP2-010 (AID 981).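 Note: cells exposed to compound for 24 hours at 37 °C; nearly all actives have a fitted effect of over 55% in size.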 Note: potency is the fitted concentration of half-maximal effect. In short, it runs like this: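 qHTS cytotoxicity, 1536-well: 2500 cells/well, 5 hr settle, 24 hr compound at 37 C, CellTiter-Glo 30 min RT, luminescence read. Decrease in ATP = toxicity; AC50 via standard Hill equation. Positive control tetraoctylammonium bromide.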
A short description of assay [18]: qHTS assay for small molecule antagonists of retinoid X receptor alpha signaling (AID 588546).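 Note: cells stimulated with 9-cis-retinoic acid as agonist; % is set by controls: 0 for no effect and ±100 for the full control effect.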 As to conditions: HEK293T RXRa-UAS-bla, beta-lactamase ratio, antagonist mode; measured here: W530 green channel, cytotoxicity proxy. In short, it runs like this: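 Beta-lactamase reporter inhibition, read as CCF4 fluorescence ratio (ex 405, em 460/530 nm) after 2 h at RT. HEK293T UAS-bla cells, 2500/well, were stimulated with 9-cis-RA at 500 or 100 nM final alongside test compound for 18 h at 37 C.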

Assay [19] can be described thus: Cellular Toxicity (caspase-3) Mesangial (AID 660).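 Note: combined caspase 3 and 7 activity read by Caspase-Glo luminescence; cells exposed to compound for 16 h before the caspase read.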 In short, it runs like this:
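Luminescent Caspase-Glo 3/7 readout (aminoluciferin substrate cleavage, 20 min RT) after 16 h compound exposure at 37 °C of normal human mesangial cells. Signal increase normalized between DMSO basal and 100 uM tamoxifen; Hill-equation AC50.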

Assay [20] can be described thus: Cell Viability - LYMP2-016 (AID 984). For activity change, negative = cytotoxicity: % is set by controls: 0 for no effect and ±100 for the full control effect.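 Note: cells exposed to compound for 24 hours at 37 °C; nearly all actives have a fitted effect of over 55% in size.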 Note: potency is the fitted concentration of half-maximal effect. The procedure, abridged:
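Cytotoxicity was scored by luminescent ATP content (CellTiter-Glo) after 24 h compound exposure at 37 C of a human lymphoblastoid line at 2500 cells/well. Concentration-response data were fitted to the Hill equation for AC50.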

Chain of Voltage-gated inwardly rectifying potassium channel KCNH2 (Homo sapiens) (Q12809 whole entry, looked up): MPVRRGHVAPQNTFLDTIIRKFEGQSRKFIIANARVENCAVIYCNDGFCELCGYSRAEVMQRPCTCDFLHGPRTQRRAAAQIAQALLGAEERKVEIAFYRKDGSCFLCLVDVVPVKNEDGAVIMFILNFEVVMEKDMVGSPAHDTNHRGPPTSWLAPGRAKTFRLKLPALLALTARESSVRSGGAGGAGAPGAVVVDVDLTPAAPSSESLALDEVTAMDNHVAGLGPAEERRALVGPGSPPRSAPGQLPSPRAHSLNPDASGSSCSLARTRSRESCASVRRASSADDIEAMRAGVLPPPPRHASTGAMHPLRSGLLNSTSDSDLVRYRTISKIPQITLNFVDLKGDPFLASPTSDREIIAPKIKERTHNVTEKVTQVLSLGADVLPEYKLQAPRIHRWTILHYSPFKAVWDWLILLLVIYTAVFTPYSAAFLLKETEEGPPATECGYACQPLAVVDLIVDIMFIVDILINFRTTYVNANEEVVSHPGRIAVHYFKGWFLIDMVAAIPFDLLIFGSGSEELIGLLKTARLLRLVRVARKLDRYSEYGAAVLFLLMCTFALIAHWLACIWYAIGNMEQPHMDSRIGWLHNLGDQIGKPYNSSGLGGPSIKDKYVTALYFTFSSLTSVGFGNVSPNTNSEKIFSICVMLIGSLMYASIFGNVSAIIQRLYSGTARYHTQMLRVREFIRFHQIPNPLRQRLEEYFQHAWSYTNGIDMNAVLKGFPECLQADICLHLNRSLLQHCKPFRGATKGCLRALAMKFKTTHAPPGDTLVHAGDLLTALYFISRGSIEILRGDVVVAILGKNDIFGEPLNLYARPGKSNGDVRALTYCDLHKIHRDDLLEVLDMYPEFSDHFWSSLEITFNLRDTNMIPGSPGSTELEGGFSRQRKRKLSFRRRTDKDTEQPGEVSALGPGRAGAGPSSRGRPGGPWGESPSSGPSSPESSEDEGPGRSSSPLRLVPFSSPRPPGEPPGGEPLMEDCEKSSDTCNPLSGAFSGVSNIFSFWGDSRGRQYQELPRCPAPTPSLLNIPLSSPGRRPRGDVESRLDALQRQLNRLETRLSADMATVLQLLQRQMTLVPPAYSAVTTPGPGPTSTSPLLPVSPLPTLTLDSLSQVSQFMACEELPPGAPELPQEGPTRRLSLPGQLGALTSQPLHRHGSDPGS
Chain of Cytochrome P450 3A4 (Homo sapiens) (P08684 whole entry, looked up): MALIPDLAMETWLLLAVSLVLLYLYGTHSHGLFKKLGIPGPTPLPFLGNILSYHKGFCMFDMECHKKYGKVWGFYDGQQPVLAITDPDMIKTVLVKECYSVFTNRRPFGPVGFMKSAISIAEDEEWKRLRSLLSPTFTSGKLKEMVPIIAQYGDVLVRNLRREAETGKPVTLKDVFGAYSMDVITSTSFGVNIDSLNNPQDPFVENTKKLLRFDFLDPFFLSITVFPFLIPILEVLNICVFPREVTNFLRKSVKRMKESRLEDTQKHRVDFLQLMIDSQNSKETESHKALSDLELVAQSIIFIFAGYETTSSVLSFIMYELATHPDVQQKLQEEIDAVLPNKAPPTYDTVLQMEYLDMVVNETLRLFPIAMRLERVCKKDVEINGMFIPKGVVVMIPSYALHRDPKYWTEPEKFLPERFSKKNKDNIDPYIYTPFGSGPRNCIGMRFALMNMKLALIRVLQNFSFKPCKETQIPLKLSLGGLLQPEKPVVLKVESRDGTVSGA
Chain of Vitamin D3 receptor (Homo sapiens) (P11473 whole entry, looked up): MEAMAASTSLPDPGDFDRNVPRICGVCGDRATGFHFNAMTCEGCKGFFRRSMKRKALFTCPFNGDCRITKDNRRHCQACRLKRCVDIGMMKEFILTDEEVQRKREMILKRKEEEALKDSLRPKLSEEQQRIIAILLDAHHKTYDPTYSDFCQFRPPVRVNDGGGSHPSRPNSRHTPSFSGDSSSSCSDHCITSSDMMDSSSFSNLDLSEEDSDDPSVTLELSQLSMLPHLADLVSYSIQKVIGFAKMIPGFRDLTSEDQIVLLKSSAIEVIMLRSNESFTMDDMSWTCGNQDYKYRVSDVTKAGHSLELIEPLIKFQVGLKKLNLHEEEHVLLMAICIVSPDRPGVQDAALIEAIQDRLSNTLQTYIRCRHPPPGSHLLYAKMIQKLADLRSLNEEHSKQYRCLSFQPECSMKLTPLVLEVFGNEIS

Regarding `Oc1ccc(Cl)c(Cl)c1Cl`, the Potency result in assay [1], in assay [2], in assay [4], in assay [7], in [8] and in assay [10] was “inactive” in each case. Besides, the outcome in assay [3], in assay [5], in [6], in assay [9] and in assay [14] was inactive. Also, the Potency in [11] was 42.2 µM (active). The results for the max response in assay [12] and in assay [13] were -4.77% (inactive) and 8.33% (inactive), respectively.

Turning to `O=c1ccc(=O)[nH][nH]1`, the Potency result in assay [15], in assay [2], in assay [4], in assay [16], in assay [7] and in [17] was “inactive” each time. The Potency result in [8] and in [10] was “inactive” each time. Further, the outcome in assay [3], in assay [6], in assay [9] and in assay [14] was inactive. Besides, the max response in assay [18] was -4.32% and 8.97%; in assay [12], 3.74% (inactive) and 5.95% (inactive); in assay [13], 0.0495% (inactive) and -4.15% (inactive).

As to `Cc1ccc(N)cc1C`, the Potency entry in assay [1], in [15], in assay [2], in [4], in assay [16] and in assay [7] was “inactive” throughout. For the same molecule, the Potency result in assay [17], in assay [20], in assay [8], in assay [10] and in assay [11] was “inactive” in each case. The outcome in [3], in assay [19], in [5], in assay [6], in assay [9] and in [14] was inactive. Also, the max response in assay [18] was -3.11%.

Take `C=CCCl`: the Potency entry in assay [1], in assay [15], in assay [4], in [16], in assay [7] and in assay [17] was “inactive” each time. In addition, the Potency result in assay [8], in [10] and in assay [11] was “inactive” each time. Further, the result in assay [3], in assay [19], in [6], in assay [9] and in assay [14] was inactive. The results for the max response in assay [12] and in [13] were 2.61% (inactive) and 0.623% (inactive), respectively.

In the case of `CC(C#N)CCC#N` (centres undefined), the Potency entry in assay [1], in assay [15], in assay [2], in assay [4], in assay [16] and in assay [17] was “inactive” each time. For the same molecule, the Potency entry in assay [20], in assay [8] and in assay [10] was “inactive” each time. Besides, the molecule was called inactive in assay [3], in [19], in [5], in assay [6], in assay [9] and in assay [14]. For the same molecule, the max response in assay [18] was -1.82%; in assay [12], -7.04% (inactive); in [13] it was 3.89% (inactive).

With `CCCCOC(=O)c1ccccc1N`, the Potency entry in [1], in assay [15], in assay [2], in assay [4], in assay [16] and in assay [7] was “inactive” in each case. Besides, the Potency result in assay [17], in assay [20], in assay [8], in assay [10] and in assay [11] was “inactive” each time. For the same molecule, the outcome in assay [3], in [19], in [6], in assay [9] and in [14] was inactive. The max response in [18] is -0.876%; in assay [12], -7.97% (inactive); in [13], -1.8% (inactive).

With `OC[P+](CO)(CO)CO`, the Potency result in assay [1], in assay [15], in assay [2], in assay [4], in assay [16] and in assay [10] was “inactive” in each case. Besides, the Potency entry in assay [11] was “inactive”. For the same molecule, the outcome in assay [3], in [19], in assay [5] and in assay [6] was inactive. Moreover, the Potency was 20 µM (active) in assay [17], 20 µM (active) in assay [20] and 7.94 µM (active) in assay [8]. Moreover, the max response is 5.58% and 5.35% in assay [18]; -13.3% (inactive) in assay [12]; -2.2% (inactive) and -0.448% (inactive) in assay [13].

Consider `NC1CCC(CC2CCC(N)CC2)CC1` (centres undefined), for which the Potency result in [1], in [15], in assay [2], in assay [4], in [16] and in assay [7] was “inactive” each time. In addition, the Potency entry in [20], in [8], in assay [10] and in assay [11] was “inactive” in each case. Further, the result in assay [19], in assay [5], in assay [6] and in assay [14] was inactive. For the same molecule, the max response in assay [18] is 2.2% and -10.5%; in assay [12], 7.87% (inactive) and 2.31% (inactive); in assay [13], 5.41% (inactive) and 4.82% (inactive).

(Values after PubChem BioAssay (NCATS).)
